# Screening results: PubChem, National Center for Advancing Translational Sciences (NCATS)
# In the library only some 22% were active in any assay of this set; here they are far more common.
# Pf growth 48h: inhibits P. falciparum growth in the first generation, 48 h; P. falciparum luciferase growth in erythrocytes, 48 h; Potency, µM (series often up to 28.7 µM), for inactives: at the top dose activity change, negative = inhibition, most hits filed as inhibitors; 5.9% of 310,000 active; AID 504832; also: potency is read from the fitted curve at half-maximal effect; % is scaled to controls: 0 for no effect and ±100 for the full control effect
#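 Luminescence readout; reporter = integrated firefly luciferase in P. falciparum. RBC culture at 2% hematocrit, 0.1% parasitemia final, 37 C/5% CO2; decreased signal taken as growth inhibition.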
# LmPK inh: inhibitors of Leishmania mexicana pyruvate kinase. purified LmPK, Kinase-Glo ATP luminescence, 1 h. Q27686. 0.37% of 290,000 active. Potency, µM (highest dose often 57.5 µM), for inactives: at the top dose activity change, negative = inhibition, hits mostly inhibitors. AID 1721; also: potency is read from the fitted curve at half-maximal effect; % is scaled to controls: 0 for no effect and ±100 for the full control effect
# Target sequence (Q27686 whole entry, looked up): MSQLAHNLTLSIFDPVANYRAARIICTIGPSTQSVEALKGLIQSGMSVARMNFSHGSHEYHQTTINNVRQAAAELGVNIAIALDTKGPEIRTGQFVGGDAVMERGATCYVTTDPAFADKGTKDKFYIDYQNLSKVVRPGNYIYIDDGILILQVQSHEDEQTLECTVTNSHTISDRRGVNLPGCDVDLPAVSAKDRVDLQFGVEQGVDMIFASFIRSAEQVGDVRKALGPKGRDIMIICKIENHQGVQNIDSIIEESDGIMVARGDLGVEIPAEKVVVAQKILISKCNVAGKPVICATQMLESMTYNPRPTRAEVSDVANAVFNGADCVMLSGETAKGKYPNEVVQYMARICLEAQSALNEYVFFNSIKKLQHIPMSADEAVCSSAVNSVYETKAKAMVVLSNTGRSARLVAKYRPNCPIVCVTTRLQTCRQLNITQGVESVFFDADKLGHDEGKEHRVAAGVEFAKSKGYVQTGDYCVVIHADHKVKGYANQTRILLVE
#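 Screened at intermediate enzyme activity to detect both inhibitors and activators: LmPK at 0.1 nM, with a 0.5 nM enzyme column as activation reference. PEP 0.5 mM, ADP 0.1 mM; ATP detected by luminescence after 1 h.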
# CHX counter: counter-screen for Shiga toxin inhibitors: cycloheximide protein synthesis inhibition. cell reporter, cycloheximide protein synthesis inhibition counterscreen. max response, %. 12% of 300,000 active. AID 2314; in the data active = max response mostly above about 13%, no sharp cut-off; inactive = mostly below about 14%; also: read at 38.3 µM for the half of the compounds with a filed dose; 0% is about no effect
# Shiga toxin inh: inhibitors of Shiga toxin in Vero cells; Vero cells, Shiga toxin protein synthesis inhibition reporter; inhibition, % at 38.7 µM; 9.2% of 290,000 active; in the data active = inhibition mostly above about 28%, no sharp cut-off; inactive = mostly below about 43%; also: 0% is about no effect
# Pf growth 96h: P. falciparum growth inhibition at 96 hours. P. falciparum luciferase reporter growth, 96 h. Potency, µM (highest dose often 28.7 µM), for the others: top-dose activity change, negative = inhibition, most hits filed as inhibitors. 6.9% of 320,000 active; also: potency is read from the fitted curve at half-maximal effect; % is scaled to controls: 0 for no effect and ±100 for the full control effect
#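 Two parasite generations (96 h, 37 C, 5% CO2) of compound exposure in infected erythrocytes (0.05% parasitemia, 2% hematocrit). Luciferase-reporter P. falciparum; decreased luminescence indicates inhibited growth, aimed at apicoplast-acting delayed death.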
# * marks the source's active call; other numbers are inactive results; i = inactive; ? = inconclusive; · = no result shown; [ ] = another dose, or the depositor's remark. Unless noted, calls follow the shape of the dose curve; as a rule, active = well fitted inhibition curve with a large enough effect; inconclusive = small, poorly fitted or top-dose-only effect, or another doubt; inactive = no such curve, though single readings can be large or run the other way.
SMILES,Pf growth 48h,LmPK inh,CHX counter,Shiga toxin inh,Pf growth 96h
COc1cccc2c1OC(=O)CC2c1ccc(C)cc1 (stereo not drawn),·,·,5.8,i,·
O=C(CSc1nc2ccccc2s1)c1cc2ccccc2o1,-11.3%,9.3%,24.3*,45.4,8.8%
CC(=O)c1cccc(NC(=O)CNC(=O)c2sc3ccccc3c2Cl)c1,?,·,·,·,12.5%
COc1ccc(C2(c3ccc(OC)cc3)NC(=O)N(CC(=O)N(C)c3ccccc3)C2=O)cc1,32.0%,-8.2%,51.5*,72.5*,-34.4%
COc1ccccc1N1CCN(/N=C/c2cc(OC)c(OC)c(OC)c2)CC1,31.7%,1.2%,9.0,15.1,?
CC(C)Cc1nnc(NC(=O)CCc2c[nH]c3ccccc23)s1,12.9%,0.0%,-2.1,-5.6,32.4%
Cc1ccc(C)n1-c1c(C(=O)NN)cnn1-c1ccccc1,10.4µM*,-2.4%,-3.5,-4.4,?
CC(=O)c1cccc(NC(=O)CSc2ccc(-c3ccc4c(c3)OCO4)nn2)c1,72.8%,-3.3%,7.8,3.2,19.6%
Cc1cccn2c(=O)c3cc(C(=O)NCCN4CCOCC4)c(=N)n(CCc4ccccc4)c3nc12,0.465µM*,1.6%,-1.6,-3.9,-8.3%
COc1cccc(/C=N/n2nnnc2N)c1O,25.1%,-12.2%,21.2*,58.8*,34.3%
COc1ccc(C(=O)NC(C)CCn2cccn2)cc1OC1CCN(C(C)C)CC1 (stereo not drawn),-1.4%,1.6%,-2.4,-13.2,-22.0%
S=C(NCc1ccc(Cl)cc1Cl)NC1CCCCC1,?,3.5%,11.8,18.7,?
CC(=O)NCCc1nc2cc(NC(=O)c3ccccc3Cl)ccc2n1C,103.2%,-4.7%,16.7*,25.9,116.9%
CCc1ccc(NC(=O)CSc2nc(-c3ccc(C)cc3)nc3c2Cc2c(CO)cnc(C)c2O3)cc1,2.6%,·,·,·,-5.7%
CCC(c1nnnn1C1CCCC1)N1CCN(c2cccc(OC)c2)CC1 (stereo not drawn),11.7µM*,2.2%,1.2,-24.6,27.3%
CCCC(=O)Nc1ccc2oc(-c3ccc(OC)c(Br)c3)nc2c1,?,4.2%,21.5*,65.3,?
CCCCCCC(=O)NNC(=O)CC(=O)Nc1ccccc1C(=O)O,-0.9%,1.5%,9.2,-3.7,?
CCC(C)NC(=O)CSc1nnc(-c2cc(-c3ccc(C)cc3)nc3ccccc23)n1N (stereo not drawn),·,6.8%,0.8,-1.6,11.7µM*
c1ccc(C2c3c(ccc4ccccc34)Oc3ncn4nc(-c5ccco5)nc4c32)cc1 (stereo not drawn),-8.5%,2.4%,-0.9,-1.4,?
C=CCn1c(C)cc(C(=O)COC(=O)c2cncc(Br)c2)c1C,250.3%,·,·,·,98.0%
O=C(CCc1nnc(CCc2c[nH]c3ccccc23)o1)NC1CCC1,6.3%,-2.2%,52.7*,179.6*,-14.1%
COc1ccc(N2C(=O)CC3(CCCC3)CC2=O)cc1,21.5%,1.1%,8.6,-1.0,6.57µM*
COc1ccc(NC(=S)NCCc2c(C)[nH]c3ccc(OC)cc23)cc1,?,-11.7%[11.5 µM],-4.7,-11.0,-0.5%
Cc1ccccc1NC(=O)COc1nsnc1N1CCOCC1,-10.1%,-2.5%,-1.6,-10.9,22.1%
COCCNC(=O)c1nn2c(C(F)(F)F)cc(-c3ccccc3)nc2c1Cl,81.4%,6.7%,-3.7,23.2,5.4%
SMILES,Pf growth 48h,LmPK inh,CHX counter,Shiga toxin inh,Pf growth 96h
O=C(N/N=C1\CC2CC=CC12)c1ccc(Br)cc1 (stereo not drawn),12.2%,-0.3%,27.8,48.0,-2.8%
CCSc1nnc(-c2cccs2)o1,28.6%,-0.8%,28.4*,27.7,·
Cc1c([N+](=O)[O-])nnn1-c1cc(Cl)cc(Cl)c1,13.1%,-1.8%,2.6,14.8,15.6%
Cc1ccc(C2CC(=O)NC(SCC(N)=O)=C2C#N)s1 (stereo not drawn),-3.3%,3.8%,-3.2,10.8,-0.2%
O=C(Nc1ccc(NC(=O)c2ccco2)nc1)c1ccccn1,228.5%,?,27.5*,20.1,?
O=C(NCc1ccccn1)C(C(=O)c1ccc(F)cc1)n1ccccc1=O (stereo not drawn),7.3%,0.8%,-2.6,-6.0,13.1µM*
Cc1ccc(C(=O)Cc2cc3ccccc3oc2=O)c(C)c1,91.0%,0.6%,57.5*,66.6*,?
C/C(=N/N1CCN(Cc2cccc3ccccc23)CC1)c1ccco1,0.7%,-14.9%,10.9,17.0*,1.7%
CCN(CC)CCNC(=S)N1CCn2c(nc3ccccc32)C1,?,-0.2%,0.4,-7.9,?
O=C(NNC1=C(C(=O)C(F)(F)F)CCC1)c1cccnc1,9.4%,7.6%,37.5*,50.4,18.2%
COc1ccc(-c2nc3cc(NC(=S)NC(=O)Cc4ccccc4)ccc3o2)cc1,169.9%,-0.5%,34.6*,37.1,-6.8%
COc1ccc(CNC(=O)[C@@H](NC(=O)C2CCN(C(=O)[C@@H](N)CC(C)C)CC2)C(C)C)cc1,-13.1%,-8.5%,-5.5,-7.5,-7.5%
COCCN(Cc1ccccc1)C(=O)c1cccc(S(=O)(=O)N(C)c2c(C)n(C)n(-c3ccccc3)c2=O)c1,?,·,·,·,-22.0%
N/C(=N\OC(=O)c1ccc2c(c1)OCO2)c1cccc([N+](=O)[O-])c1,2.4%,-9.5%,31.0*,88.4,111.3%
O=C(c1cc2cc(Br)cc(Br)c2oc1=O)N1CCCc2ccccc21,·,5.9%,-2.9,-8.7,-7.9%
NS(=O)(=O)c1cccc(NC(=O)c2cc(=O)c3ccccc3o2)c1,17.1%,2.8%,-0.5,10.5,-2.1%
Cc1c(C(=O)OCC(=O)NCc2ccco2)cccc1[N+](=O)[O-],-12.2%,·,·,·,-5.4%
Cc1ccc2nc(N(CCCN(C)C)C(=O)c3ccc(S(=O)(=O)N4CCc5ccccc5C4)cc3)sc2c1,?,13.1%,-7.3,-15.0,?
Cc1cc(NC(=O)CSc2ccc(-c3cccc([N+](=O)[O-])c3)nn2)no1,30.6%,13.6%,0.4,-9.4,58.9%
O=C(Cn1c(NCCCO)nc2ccccc21)c1ccc(F)cc1,-1.5%,2.0%,0.8,-0.6,?
CCOC(=O)CCc1nc2ccccc2[nH]1,·,-0.3%,-0.2,38.9,·
Cc1cc(C(=O)N2CCc3ccccc32)c2cc(F)ccc2n1,-22.4%,-4.3%,35.4*,71.9*,-16.3%
